# Inconclusive results are not listed. A call without a number means that no potency is given here. Calls of active or inactive are those of the source. The call rests on the fitted dose curve; in most records, active means well fitted inhibition curve with a large enough effect; inconclusive means small, poorly fitted or top-dose-only effect; inactive means flat fitted curve, though single readings scatter.
# Key:
# Assay in all cases: qHTS profiling for inhibitors of Plasmodium falciparum proliferation (AID 504749); further: nearly all actives have a fitted effect of over 60% in size
# Settings in all cases: P. falciparum in erythrocytes, SYBR Green DNA, 72 h; series mostly up to 28.7 µM
# [1] = test system: ATS95
# How it was run: (§1)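 Each compound contacts P. falciparum-infected red blood cells for 72 h at 37 C; lysis buffer (Tris, EDTA, saponin, Triton X, SYBR Green I) is added and fluorescence measured next morning; values normalized to controls.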
# [2] = test system: C2A
# How it was run: as §1
# [3] = test system: CP192
# How it was run: as §1
# [4] = test system: CP194
# How it was run: as §1
# [5] = test system: CP237
# How it was run: as §1
# [6] = test system: CP250
# How it was run: as §1
# [7] = test system: CP256
# How it was run: as §1
# [8] = test system: CP260
# How it was run: as §1
# [9] = test system: CP269
# How it was run: as §1
# [10] = test system: CP315
# How it was run: as §1
# [11] = test system: CP329
# How it was run: as §1
# [12] = test system: DIV30
# How it was run: as §1
# [13] = test system: ECU
# How it was run: as §1
# [14] = test system: HB3
# How it was run: as §1
# [15] = test system: JCK
# How it was run: as §1
# [16] = test system: PC15
# How it was run: as §1
# [17] = test system: PC49
# How it was run: as §1
# [18] = test system: SC27B
# How it was run: as §1
# [19] = test system: TAB113
# How it was run: as §1
# [20] = test system: TAB165
# How it was run: as §1
# Potency means the concentration at half of the fitted maximal effect.
Compound,Potency [1],Potency [2],Potency [3],Potency [4],Potency [5],Potency [6],Potency [7],Potency [8],Potency [9],Potency [10],Potency [11],Potency [12],Potency [13],Potency [14],Potency [15],Potency [16],Potency [17],Potency [18],Potency [19],Potency [20]
NC(C(=O)O)c1ccc(O)cc1 (stereo unspecified),inactive,inactive,inactive,inactive,inactive,inactive,inactive,inactive,inactive,inactive,inactive,inactive,inactive,inactive,inactive,inactive,inactive,inactive,inactive,inactive
CCCC(=O)O[C@]1(C(=O)COC(C)=O)CC[C@H]2C3C[C@H](F)C4=CC(=O)C=CC4(C)[C@@]3(F)[C@@H](O)CC21C (stereo partly specified),inactive,inactive,inactive,inactive,inactive,inactive,inactive,inactive,inactive,inactive,inactive,inactive,inactive,inactive,inactive,inactive,inactive,inactive,inactive,–
CC(CCC(=O)O)C1CCC2C3C(=O)C[C@@H]4CC(=O)CC[C@@]4(C)C3CC(=O)[C@]12C (stereo partly specified),inactive,inactive,inactive,inactive,inactive,inactive,inactive,inactive,inactive,inactive,inactive,inactive,inactive,inactive,inactive,inactive,inactive,inactive,inactive,inactive
COC1CC2CCC(C)[C@](O)(O2)C(=O)C(=O)N2CCCCC2C(=O)OC(C(C)CC2CCC(O)C(OC)C2)CC(=O)C(C)/C=C(/C)C(O)C(OC)C(=O)C(C)CC(C)C=CC=C/C=C\1C (stereo partly specified),3.55 µM (active),4.47 µM (active),4.78 µM (active),3.38 µM (active),2.82 µM (active),3.16 µM (active),3.16 µM (active),2.51 µM (active),4.26 µM (active),4.26 µM (active),4.26 µM (active),0.953 µM (active),2 µM (active),2.51 µM (active),10 µM (active),4.47 µM (active),2.24 µM (active),2 µM (active),1.41 µM (active),1.12 µM (active)
CC1(C(=O)O)CCC2(C)CCC3(C)C(=CC(=O)C4C5(C)CCC(O)C(C)(C)C5CCC43C)C2C1 (stereo unspecified),inactive,inactive,inactive,inactive,inactive,inactive,inactive,inactive,inactive,inactive,inactive,inactive,inactive,inactive,inactive,inactive,inactive,inactive,inactive,inactive
O=C1C(I)=CC(=C(c2cc(I)c(O)c(I)c2)c2ccccc2C(=O)O)C=C1I,inactive,inactive,inactive,inactive,inactive,inactive,inactive,inactive,inactive,inactive,inactive,inactive,inactive,inactive,inactive,inactive,inactive,inactive,inactive,inactive
C[n+]1c2cc(N)ccc2cc2ccc(N)cc21,1.12 µM (active),1 µM (active),1.2 µM (active),1.2 µM (active),0.282 µM (active),1.12 µM (active),1 µM (active),0.316 µM (active),0.953 µM (active),2.13 µM (active),1.07 µM (active),1.69 µM (active),1.26 µM (active),0.447 µM (active),0.794 µM (active),0.178 µM (active),0.447 µM (active),1.58 µM (active),0.891 µM (active),0.398 µM (active)
CO/N=C(/C(=O)N[C@@H]1C(=O)N2C(C(=O)O)=C(CSc3nc(C)c(CC(=O)O)s3)CS[C@H]12)c1csc(N)n1,inactive,inactive,inactive,inactive,inactive,inactive,inactive,inactive,inactive,inactive,inactive,inactive,inactive,inactive,inactive,inactive,inactive,inactive,inactive,inactive
Cc1ccc(/C=C2/C(=O)C3(C)CCC2C3(C)C)cc1 (stereo unspecified),inactive,inactive,inactive,inactive,inactive,inactive,inactive,inactive,inactive,inactive,inactive,inactive,inactive,inactive,inactive,inactive,inactive,inactive,inactive,inactive
CC1(Cn2ccnn2)[C@H](C(=O)O)N2C(=O)C[C@H]2S1(=O)=O (stereo partly specified),inactive,inactive,inactive,inactive,inactive,inactive,inactive,inactive,inactive,inactive,inactive,–,inactive,inactive,inactive,inactive,inactive,inactive,inactive,inactive
CO[C@H]1C[C@@H]2CC[C@@H](C)[C@@](O)(O2)C(=O)C(=O)N2CCCC[C@H]2C(=O)O[C@H]([C@H](C)C[C@@H]2CC[C@@H](O)[C@H](OC)C2)CC(=O)[C@H](C)/C=C(\C)[C@@H](O)[C@@H](OC)C(=O)[C@H](C)C[C@H](C)/C=C/C=C/C=C/1C,3.98 µM (active),3.55 µM (active),4.78 µM (active),3.38 µM (active),5.01 µM (active),3.55 µM (active),4.47 µM (active),4.47 µM (active),4.26 µM (active),4.26 µM (active),4.26 µM (active),1.9 µM (active),2.51 µM (active),8.91 µM (active),10 µM (active),3.98 µM (active),10 µM (active),2.51 µM (active),2.51 µM (active),1.78 µM (active)
Cc1ccccc1N1C(=O)c2cc(N)ccc2N/C1=C\F,inactive,inactive,inactive,inactive,inactive,inactive,inactive,inactive,inactive,inactive,inactive,inactive,inactive,inactive,inactive,inactive,inactive,inactive,inactive,inactive
CO/N=C(/C(=O)N[C@@H]1C(=O)N2C(C(=O)O)=C(CSc3cnns3)CS[C@H]12)c1csc(N)n1,inactive,inactive,inactive,inactive,inactive,inactive,inactive,inactive,inactive,inactive,inactive,inactive,inactive,inactive,inactive,inactive,inactive,inactive,inactive,inactive
NC(=O)c1ncn(C2OC(CO)C(O)C2O)c1N (stereo unspecified),inactive,inactive,inactive,inactive,inactive,inactive,inactive,inactive,inactive,inactive,inactive,inactive,inactive,inactive,inactive,inactive,inactive,inactive,inactive,inactive
Nc1nc(F)nc2c1ncn2[C@@H]1O[C@H](CO)[C@@H](O)[C@H]1O,inactive,inactive,inactive,inactive,inactive,inactive,inactive,inactive,inactive,inactive,inactive,inactive,inactive,inactive,inactive,inactive,inactive,inactive,inactive,inactive
C[S+](C)CC[C@H](N)C(=O)O,inactive,inactive,inactive,inactive,inactive,inactive,inactive,inactive,inactive,inactive,inactive,inactive,inactive,inactive,inactive,inactive,inactive,inactive,inactive,inactive
NC(=O)C1CC2(NC(=O)NC2=O)c2cc(F)ccc2O1 (stereo unspecified),inactive,inactive,inactive,inactive,inactive,inactive,inactive,inactive,inactive,inactive,inactive,inactive,inactive,inactive,inactive,inactive,inactive,inactive,inactive,inactive
CC(O)C1CCC2C3CCC4CC(O)CCC4(C)C3CCC12C (stereo unspecified),inactive,inactive,inactive,inactive,inactive,inactive,inactive,inactive,inactive,inactive,inactive,inactive,inactive,inactive,inactive,inactive,inactive,inactive,inactive,inactive
C[C@@H]1CC2C3CCC4=CC(=O)C=C[C@]4(C)[C@@]3(F)[C@@H](O)C[C@]2(C)[C@@]1(O)C(=O)COC(=O)c1cccc(S(=O)(=O)O)c1 (stereo partly specified),inactive,inactive,inactive,inactive,inactive,inactive,inactive,inactive,inactive,inactive,inactive,inactive,inactive,inactive,inactive,inactive,inactive,inactive,inactive,inactive
CC(=O)C1(O)Cc2c(O)c3c(c(O)c2C(OC2CC(N)C(O)C(C)O2)C1)C(=O)c1c(O)cccc1C3=O (stereo unspecified),6.31 µM (active),8.91 µM (active),10.7 µM (active),12 µM (active),2.82 µM (active),11.2 µM (active),10 µM (active),3.98 µM (active),15.1 µM (active),–,12 µM (active),–,8.91 µM (active),6.31 µM (active),12.6 µM (active),11.2 µM (active),6.31 µM (active),4.47 µM (active),6.31 µM (active),4.47 µM (active)

# Reference: PubChem BioAssay (NCATS)
